Data as given in PubChem BioAssay AID1159580 (chemical genetic matrix, 2015).
The whole screen tested about 5,500 compounds, of which about 2,000 (36%) were called active. Another 18% or so got no clear call; they are omitted. No stated cut-off is given here; in the data, active means normalized growth mostly below about 0.91 (no sharp cut-off); inconclusive means no clear call, values can overlap the other calls; inactive means mostly above about 0.92. The list shows a part of the results.

Assay: chemical genetic growth profiling, strain panel (AID 1159580);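 further: tested at 20 µM; growth read once vehicle control cultures reached saturation at 30 °C; 1 = growth at the plate median or of vehicle wells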
Details: S. cerevisiae deletion strains, growth OD
[1] = locus YDL101C, strain DUN1, stronger effect = lower value
[2] = locus YHR030C, strain SLT2, stronger effect = lower value
[3] = locus YAL013W, strain DEP1, stronger effect = lower value
[4] = locus YBR229C, strain ROT2, stronger effect = lower value
[5] = locus YDR150W, strain NUM1, stronger effect = lower value
[6] = locus YEL061C, strain CIN8, stronger effect = lower value
[7] = locus YGR078C, strain PAC10, stronger effect = lower value
[8] = locus YHR087W, strain rtc3, stronger effect = lower value
[9] = locus YJR043C, strain POL32, stronger effect = lower value
[10] = locus YJR075W, strain HOC1, stronger effect = lower value
[11] = locus YLR039C, strain RIC1, stronger effect = lower value
[12] = locus YLR058C, strain SHM2 (second series), stronger effect = lower value
[13] = locus YLR085C, strain ARP6, stronger effect = lower value
[14] = locus YLR262C, strain YPT6, stronger effect = lower value
[15] = locus YML094W, strain GIM5, stronger effect = lower value
[16] = locus YMR219W, strain ESC1, stronger effect = lower value
[17] = locus YMR263W, strain SAP30, stronger effect = lower value
[18] = locus YNL153C, strain GIM3, stronger effect = lower value
[19] = locus YNL298W, strain CLA4 (second series), stronger effect = lower value
[20] = locus YNL322C, strain KRE1, stronger effect = lower value
[21] = locus YNR030W, strain Alg12, stronger effect = lower value
[22] = locus YPL055C, strain LGE1, stronger effect = lower value
[23] = locus YPL241C, strain CIN2, stronger effect = lower value
[24] = locus YPR135W, strain CTF4, stronger effect = lower value

Measured: normalized growth

O=S(=O)(Nc1ccccc1Sc1c(Cl)cncc1Cl)c1ccc(Cl)cc1
inactive: locus YAR019C, strain CDC15, stronger effect = lower value 0.981 | locus YBL105C, strain PKC1, stronger effect = lower value 0.987 | locus YBR135W, strain CKS1, stronger effect = lower value 0.985 | locus YBR136W, strain MEC1, stronger effect = lower value 0.987 | locus YBR160W, strain CDC28, stronger effect = lower value 0.988 | locus YDL017W, strain CDC7, stronger effect = lower value 0.986 | locus YDL028C, strain MPS1, stronger effect = lower value 0.995 | [1] 0.973 | locus YDL108W, strain KIN28, stronger effect = lower value 0.985 | locus YDL132W, strain cdc53, stronger effect = lower value 0.974 | locus YDL214C, strain PRR2, stronger effect = lower value 1 | locus YDR052C, strain DBF4, stronger effect = lower value 0.984 | locus YDR054C, strain cdc34, stronger effect = lower value 0.974 | locus YDR226W, strain ADK1, stronger effect = lower value 0.985 | locus YDR477W, strain SNF1, stronger effect = lower value 0.99 | locus YER123W, strain YCK3, stronger effect = lower value 1 | locus YER133W, strain GLC7, stronger effect = lower value 1 | locus YFL009W, strain cdc4, stronger effect = lower value 0.98 | locus YFL029C, strain CAK1, stronger effect = lower value 0.985 | locus YFR003C, strain YPI1, stronger effect = lower value 0.98 | locus YFR019W, strain FAB1, stronger effect = lower value 0.998 | locus YFR028C, strain CDC14, stronger effect = lower value 0.986 | locus YGR040W, strain KSS1, stronger effect = lower value 0.993 | locus YGR052W, strain FMP48, stronger effect = lower value 1.07 | locus YGR092W, strain DBF2, stronger effect = lower value 0.988 | [2] 1.13 | locus YHR079C, strain IRE1, stronger effect = lower value 1 | locus YHR082C, strain KSP1, stronger effect = lower value 1.27 | locus YHR205W, strain SCH9, stronger effect = lower value 0.981 | locus YIL147C, strain SLN1, stronger effect = lower value 0.988 | locus YJL095W, strain BCK1, stronger effect = lower value 0.974 | locus YJL128C, strain PBS2, stronger effect = lower value 0.916 | locus YJL157C, strain FAR1, stronger effect = lower value 0.997 | locus YJR016C, strain ILV3, stronger effect = lower value 0.974 | locus YJR066W, strain TOR1 (second series), stronger effect = lower value 1 | locus YJR066W, strain TOR1, stronger effect = lower value 1.26 | locus YKL048C, strain ELM1, stronger effect = lower value 0.955 | locus YKL067W, strain YNK1, stronger effect = lower value 0.978 | locus YKL101W, strain HSL1, stronger effect = lower value 0.958 | locus YKL193C, strain SDS22, stronger effect = lower value 0.977 | locus YKL203C, strain TOR2, stronger effect = lower value 1.06 | locus YLR113W, strain HOG1, stronger effect = lower value 0.995 | locus YLR133W, strain CKI1, stronger effect = lower value 0.979 | locus YLR403W, strain SFP1, stronger effect = lower value 1 | locus YML070W, strain DAK1, stronger effect = lower value 0.995 | locus YMR001C, strain CDC5, stronger effect = lower value 0.984 | locus YMR205C, strain PFK2 (second series), stronger effect = lower value 0.998 | locus YMR277W, strain FCP1, stronger effect = lower value 0.978 | locus YNL006W, strain LST8, stronger effect = lower value 0.982 | locus YNL020C, strain ARK1, stronger effect = lower value 0.978 | locus YNL161W, strain CBK1, stronger effect = lower value 0.98 | locus YNL183C, strain NPR1, stronger effect = lower value 0.961 | locus YNL207W, strain RIO2, stronger effect = lower value 0.985 | locus YNL222W, strain SSU72, stronger effect = lower value 0.994 | locus YNL307C, strain MCK1 (second series), stronger effect = lower value 0.978 | locus YOL078W, strain AVO1, stronger effect = lower value 0.96 | locus YOL136C, strain PFK27, stronger effect = lower value 1 | locus YOR061W, strain CKA2, stronger effect = lower value 0.991 | locus YOR119C, strain RIO1, stronger effect = lower value 1.01 | locus YOR231W, strain MKK1, stronger effect = lower value 0.998 | locus YOR329C, strain SCD5, stronger effect = lower value 0.989 | locus YPL031C, strain PHO85, stronger effect = lower value 0.995 | locus YPL153C, strain RAD53, stronger effect = lower value 0.994 | locus YPL204W, strain HRR25, stronger effect = lower value 1 | locus YPL209C, strain IPL1, stronger effect = lower value 0.99 | locus YPL256C, strain CLN2, stronger effect = lower value 0.97 | locus YPR025C, strain CCL1, stronger effect = lower value 0.992 | locus YPR106W, strain ISR1, stronger effect = lower value 0.968 | locus YPR111W, strain DBF20, stronger effect = lower value 0.959 | strain NNK1, stronger effect = lower value 0.963 | strain TSCII, stronger effect = lower value 0.985

Cc1ccc(Sc2ncccc2C(=O)NCC(=O)O)cc1
inactive: [3] 1.03 | [4] 1.02 | [1] 1.04 | locus YDL134C, strain PPH21, stronger effect = lower value 0.999 | [5] 1.03 | [6] 1.01 | [7] 1.04 | [2] 1.06 | [8] 0.994 | [9] 0.962 | [10] 1.02 | [11] 1 | [12] 1.02 | [13] 1.02 | [14] 1.01 | [15] 0.992 | [16] 1.01 | [17] 1.02 | [18] 1.03 | [19] 1.02 | [20] 1.01 | [21] 1.02 | locus YOL006C, strain TOP1, stronger effect = lower value 1.04 | [22] 1.01 | [23] 0.996 | [24] 1.08

NNC(=O)c1cccnc1Oc1ccccc1
inactive: [3] 1.01 | [4] 0.998 | [1] 1.03 | [5] 1.04 | [6] 1.02 | [7] 1.02 | [2] 1.11 | [8] 1.02 | [9] 1.01 | [10] 1.03 | locus YKL190W, strain CNB1, stronger effect = lower value 1.02 | [11] 1.12 | [12] 1 | [13] 1.12 | [14] 1.01 | [15] 1.03 | [16] 1.02 | [17] 1.02 | [18] 1.01 | [19] 1.08 | [20] 1.01 | [21] 1.03 | [22] 1.02 | [23] 1.04 | [24] 1.14
